Tests used:
Test in all cases: PBM binding z-score (relative to random genomic background probes); higher = stronger binding; sequences stand for … in GC…GCGATTGACAGCGTAGAATGAAGG
[1] = system: FXR:RXRa (NR concentration 270 nM, RXRa partner concentration 90 nM)
Outline: (§1)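 Binding buffer was PBS pH 7.4 with 2% milk, 0.02% Triton X-100, 1 mM DTT, 0.2 mg/mL BSA and 0.4 mg/ml salmon testes DNA. In it, ligand-free nuclear receptor dimers were incubated 1 h on custom Agilent 4×180K protein-binding microarrays carrying double-stranded probes. Antibodies against each partner (one per run) detected binding, and z-scores were calculated against random background probes after regression normalization of scanned fluorescence.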

[2] = system: LXRa:RXRa (NR concentration 270 nM, RXRa partner concentration 90 nM)
Outline: as §1

[3] = system: LXRa homodimer (NR concentration 270 nM)
Outline: as §1

[4] = system: LXRb:RXRa (NR concentration 270 nM, RXRa partner concentration 90 nM)
Outline: as §1

[5] = system: LXRb homodimer (NR concentration 270 nM)
Outline: as §1

[6] = system: PPARa:RXRa (NR concentration 270 nM, RXRa partner concentration 90 nM)
Outline: as §1

[7] = system: PPARg:RXRa (NR concentration 180 nM, RXRa partner concentration 90 nM)
Outline: as §1

[8] = system: PPARg:RXRa 270nM:90nM, anti-RXR (NR concentration 270 nM, RXRa partner concentration 90 nM)
Outline: as §1

[9] = system: PPARg:RXRa 30nM:10nM, anti-RXR (NR concentration 30 nM, RXRa partner concentration 10 nM)
Outline: as §1

[10] = system: PPARg:RXRa 90nM:30nM, anti-RXR (NR concentration 90 nM, RXRa partner concentration 30 nM)
Outline: as §1

[11] = system: PPARg:RXRa DBDmut IVT, anti-RXR (DBD mutation: RXRa K156A/R161A, NR concentration 270 nM, RXRa partner concentration 90 nM)
Outline: as §1

[12] = system: PPARg:RXRa IVT, anti-PPARg (NR concentration 270 nM, RXRa partner concentration 90 nM)
Outline: as §1

[13] = system: PPARg DBDmut:RXRa IVT, anti-PPARg (DBD mutation: PPARg1 K132A/R137A, NR concentration 270 nM, RXRa partner concentration 90 nM)
Outline: as §1

[14] = system: PPARg DBDmut IVT, anti-PPARg (DBD mutation: PPARg1 K132A/R137A, NR concentration 270 nM)
Outline: as §1

[15] = system: PPARg homodimer (NR concentration 180 nM)
Outline: as §1

[16] = system: PXR:RXRa (NR concentration 270 nM, RXRa partner concentration 90 nM)
Outline: as §1

[17] = system: PXR homodimer (NR concentration 270 nM)
Outline: as §1

[18] = system: RARa:RXR (NR concentration 270 nM, RXRa partner concentration 90 nM)
Outline: as §1

[19] = system: RARa homodimer (NR concentration 270 nM)
Outline: as §1

[20] = system: RARb:RXRa (NR concentration 270 nM, RXRa partner concentration 90 nM)
Outline: as §1

Sequence	PBM binding z-score [1]	PBM binding z-score [2]	PBM binding z-score [3]	PBM binding z-score [4]	PBM binding z-score [5]	PBM binding z-score [6]	PBM binding z-score [7]	PBM binding z-score [8]	PBM binding z-score [9]	PBM binding z-score [10]	PBM binding z-score [11]	PBM binding z-score [12]	PBM binding z-score [13]	PBM binding z-score [14]	PBM binding z-score [15]	PBM binding z-score [16]	PBM binding z-score [17]	PBM binding z-score [18]	PBM binding z-score [19]	PBM binding z-score [20]
AGAACGAGGGCAATGAGTAGATAGCACGGGTGGC	0.288	0.27	-0.537	-0.239	-0.59	1.49	1.6	1.05	0.241	0.733	2.9	2.75	0.5	-0.201	0.383	0.323	0.226	0.413	0.137	2
CGAACTGGGTCAGAACAGGACAGTGAAGGATGAT	0.455	0.381	-0.423	0.0427	-0.721	2.66	4.95	3.9	1.63	3.42	6.73	6.56	2.09	2.05	0.887	1.06	-0.389	1.31	0.0168	2.23
CCTACTGGGCCAAGGCCATTGATCAGTCAAAGCA	-0.412	-0.51	-0.664	-0.606	-0.891	-0.0978	0.449	0.724	-0.7	-0.174	2.95	2.89	-0.753	-1.61	0.0949	-0.456	-0.233	-0.557	-0.85	0.554
TCATTTAGGTAAATGCTAGGTGAAAGTCCGATCT	0.568	0.673	0.0938	0.395	0.604	1.41	0.312	1.97	3.57	2.65	3.13	2.44	1.71	1.17	0.343	0.445	-0.0267	0.799	0.628	0.562
ATCTCTAGGTAAGGTTCAGTGAAAGATCGATAGA	0.902	1.26	0.551	1.07	1.03	1.4	1.25	2.17	0.962	1.9	1.52	1.27	1.88	0.757	1.1	0.838	0.974	1.21	1.79	1.34
AATACAGGGTCCCTAGGCCAGAGTAGGTACGAAT	-0.341	-0.334	-0.145	-0.634	-0.575	-0.299	0.603	0.00679	0.133	0.0597	-0.243	0.245	-0.698	-1.31	-0.659	-0.49	-0.525	-0.409	0.104	0.138

Reference: the supplement of paper PMC6555819
